This is a sample that favours compounds with a hit; in the whole collection about 21% have one here.
HCV inhibitor: blocks hepatitis C virus; Huh7.5.1 HCVcc-Cre infection, luciferase reporter, 44 h; Potency, µM (titrated, usually from 41.8 µM), without a hit: at the highest dose activity change, negative = inhibition, actives largely listed as inhibitors; 3.4% of 340,000 active; AID 651820; also: potency is read from the fitted curve at half-maximal effect; % is scaled to controls: 0 for no effect and ±100 for the full control effect
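HCVcc-Cre virus at an moi near 0.5 was added right after compound to cells cultured 4 h from seeding (1,000 cells/well). Luciferase activity was determined 44 h later, 15 min after substrate addition at RT.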
Pf growth 48h: inhibits P. falciparum growth in the first generation, 48 h | P. falciparum luciferase growth in erythrocytes, 48 h | Potency, µM (titrated, usually from 28.7 µM), for inactives: top-dose activity change, negative = inhibition, hits mostly inhibitors | 5.9% of 310,000 active | AID 504832; also: potency is read from the fitted curve at half-maximal effect; % is scaled to controls: 0 for no effect and ±100 for the full control effect
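Luminescence readout; reporter = integrated firefly luciferase in P. falciparum. RBC culture at 2% hematocrit, 0.1% parasitemia final, 37 C/5% CO2; decreased signal taken as growth inhibition.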
Pf growth 96h: P. falciparum growth inhibition at 96 hours. P. falciparum luciferase reporter growth, 96 h. Potency, µM (top dose mostly 28.7 µM), without a hit: top-dose activity change, negative = inhibition, most hits filed as inhibitors. 6.9% of 320,000 active; also: potency is read from the fitted curve at half-maximal effect; % is scaled to controls: 0 for no effect and ±100 for the full control effect
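Readout is luminescence from an integrated firefly luciferase in P. falciparum. Red cells, 2% hematocrit and 0.05% parasitemia final, were cultured with compound through two parasite generations (96 hours) at 37 C, 5% CO2.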
AMA1 RON2 block: AMA1-RON2 (P. falciparum) interaction inhibition | 0.2% of 360,000 active | Potency, µM (titrated, usually from 58.2 µM), without a hit: at the highest dose activity change, negative = inhibition, hits mostly inhibitors | AlphaScreen AMA1-biotinylated RON2 peptide binding | AID 720542;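 also: potency is read from the fitted curve at half-maximal effect; 0% = vehicle wells and -100% = peptide control; nearly all actives have a fitted effect of over 45% in size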
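AMA1 (3D7) with his tag at 25 nM final met compounds first, then biotinylated RON2 peptide at 25 nM; detection used donor plus acceptor beads, 10 µg/mL apiece, read by AlphaScreen after 30 min at room temperature.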
Cycloheximide cs: counter-screen hit for Shiga toxin inhibitors, cycloheximide; max response, %; 12% of 300,000 active; cell reporter, cycloheximide protein synthesis inhibition counterscreen; AID 2314; in the data active = max response mostly above about 13%, no sharp cut-off; inactive = mostly below about 14%; also: read at 38.3 µM for the half of the compounds with a filed dose; 0% is about no effect
Shiga toxin inh: Shiga toxin inhibition; Vero cells, Shiga toxin protein synthesis inhibition reporter; inhibition, % at 38.7 µM; 9.2% of 290,000 active; AID 2315; in the data active = inhibition mostly above about 28%, no sharp cut-off; inactive = mostly below about 43%; also: 0% is about no effect
* marks the source's active call; other numbers are inactive results; ? = inconclusive; . = no result given; + = active, no number; [ ] = remark or other dose. Unless noted, calls follow the shape of the dose curve; as a rule, active = well fitted curve in the direction sought with a large enough effect; inconclusive = small, poorly fitted or top-dose-only effect, or another doubt; inactive = no such curve, though single readings can be large; an effect the other way counts as inactive or inconclusive.

SMILES | HCV inhibitor | Pf growth 48h | Pf growth 96h | AMA1 RON2 block | Cycloheximide cs | Shiga toxin inh
COc1cccc(-c2oc3c(c2-c2ccc(OC)nc2)C(O)CCC3)c1 (centres undefined) | . | . | . | -1% | . | .
Cc1nnc(NC(=O)c2ccc(Br)cc2)s1 | 13% | . | -9% | -1% | 28 | 4
Cc1ccnc(NC(=O)c2ccc(Br)s2)c1 | -14% | 140% | 227% | 5% | 70* | 90*
Cc1ccc(S(=O)(=O)N2CCCCC2)cc1NC(=O)c1ccccc1Cl | ? | . | . | 14% | . | .
COc1nccc(C(F)(F)F)c1C(=O)NC(=O)Nc1ccccc1 | 10% | 2% | ? | -4% | 1 | -3
COc1ccc(/C=C/C2=NN(C)C(=O)CC2)cc1 | 1% | 408% | 251% | -2% | 34* | 54*
COc1cccc(CN(C)CCCn2cnc(C(=O)Nc3ccc(C)c(C)c3)n2)c1 | -22%[8.37 µM] | . | . | -1% | . | .
Cc1ccc(S(=O)(=O)NC(=O)C2(C)CCN2C(=O)CC2CCCC2)cc1 (centres undefined) | . | . | . | 3% | . | .
Clc1nc(-c2ccccn2)nc2scc(-c3ccccc3)c12 | ? | ? | -44% | 89% | 93* | +
CC(C)COC(=O)NCCCOC(=O)Nc1ccccc1 | 8% | 38% | ? | 1% | 37* | 16
CCOc1ccc(CNC(=O)Cn2nc(C)c3c(C)n(-c4ccc(C)cc4)nc3c2=O)cc1 | -14% | 8% | -9% | 73% | 0 | 13
O=c1cc(O)nc(SCc2ccccc2)n1-c1ccc(Cl)cc1 | 10% | 9% | 33% | 13% | -3 | 4
CCS(=O)(=O)N1CCN(c2ccc([N+](=O)[O-])c(NC(C)c3ccccc3)c2)CC1 (centres undefined) | ? | ? | ? | -27% | -5 | -11
CCOC(=O)c1cc2c(C)n(-c3ccc(OCC)cc3)c(C)c2ccc1=O | ? | ? | 4.1µM* | -5% | 16* | 43
O=C(N/N=C/c1ccc(C(F)(F)F)cc1)c1ccncc1 | -13% | -6% | 1.7µM* | -2% | 3 | 7
CCOC(=O)C1CCN(CCC(=O)Nc2ccc(C)c(C)c2)CC1 | -15% | -4% | 13% | -5% | -4 | -3
COc1ccccc1C(c1nnnn1Cc1ccccc1)N1CCN(C2CCCC2)CC1 (centres undefined) | ? | ? | 12% | -9% | -1 | -4
CCOC(=O)c1cnc(-n2nc(C)cc2C)nc1Nc1ccc(OC)cc1 | 11µM* | 4.1µM* | 1.9µM* | 8% | 1 | -2
COc1ccc(NC(=O)CC2C(=O)N(c3ccc(OC)cc3)C(=S)N2NC(=O)c2cccc(F)c2)cc1 (centres undefined) | 24% | 30% | 43% | 64% | 3 | 18
CO[C@H]1CC[C@@]2(C)[C@@H](CC[C@@H]3[C@@H]2CC[C@@]2(C)[C@H]3C[C@H](C(=O)N[C@@H](CCCN=C(N)N)C(=O)NCC(=O)N[C@@H](CC(=O)O)C(N)=O)O[C@]23CCCO3)C1 | ? | . | . | -3% | . | .
Cc1ccc(CN2CCSc3ccc(C(=O)NCCCN4CCN(C)CC4)cc32)cc1 | ? | 15µM* | ? | -21% | 1 | -7
O=C(CSc1cccc[n+]1[O-])NN(c1ccccc1)c1ccccc1 | 2% | 17% | 17% | 0% | -3 | 24
COc1cc(OC)c(N2CC(C(=O)Nc3cccc(C(=O)NC4CC4)c3)CC2=O)cc1Cl (centres undefined) | ? | 1% | -26% | 0% | . | .
Cc1ccc(NC(=O)Cc2noc3ccccc23)nc1 | 32% | 52% | 85% | 5% | 23* | 59*
CCOC(=O)c1sc(NC(=O)/C=C/c2c(F)cccc2Cl)nc1C | 11% | 9% | 56% | -12% | 40* | -7
SMILES | HCV inhibitor | Pf growth 48h | Pf growth 96h | AMA1 RON2 block | Cycloheximide cs | Shiga toxin inh
CC(C)Cn1c(CN2CCN(C)C(CCO)C2)nc2ccccc21 (centres undefined) | 3% | -2% | 9.3µM* | 55% | 2 | -5
CCn1c(SCC(=O)Nc2nc3c(s2)CCCC3)nnc1-c1ccccc1 | . | 2.1µM* | 13% | -16% | -4 | 12
COc1cc(/C=N/Nc2ccccc2[N+](=O)[O-])cc(OC)c1O | ? | 42% | -4% | -8% | 26* | 88*
COc1ccccc1C(=O)COC(=O)c1cc([N+](=O)[O-])ccc1N1CCOCC1 | ? | 4.7µM* | ? | -13% | . | .
CCOC(=O)C(=C1Nc2ccccc2N1)n1c(-c2cccnc2)nc2ccccc21 | . | . | . | 71% | . | .
CCN1C(=NCc2cc(OC)c(OC)c(OC)c2)N[C@@H](c2cccc(F)c2)C(C(=O)OC)=C1C | . | 5.2µM* | 10µM* | . | -2 | 10
CC[N+](C)(C)CC/C=C1/c2ccccc2Sc2ccc(Cl)cc21 | -13% | 3.7µM* | 1.7µM* | 4% | -1 | -4
O=C(CCCCCNC(=O)N1CCn2c1nc1ccccc12)NCc1ccccc1Cl | -25% | -16% | 0% | 6% | -2 | 8
Cc1c(Cl)ccc2c(C(=O)NC(C)c3ccncc3)cc(-c3ccncc3)nc12 (centres undefined) | . | 4.1µM* | -2% | . | -1 | 4
C#CC[N+](C)(C)CC#Cc1ccc(C)cc1 | -1% | 1.9µM* | ? | 22% | -1 | -4
N#CCCn1cc(/C=N/N=C2\NC(=O)C(CC(=O)O)S2)c(-c2ccc(F)cc2)n1 (centres undefined) | 1% | 3% | -13% | 141% | -1 | -7
COc1ccc(N(CC(=O)NCc2ccccc2OC)S(=O)(=O)c2ccc(C)cc2)cc1Cl | -25% | ? | 29% | 5% | 5 | -30
C=CCn1c(O)c(C(C)=NC2CCN(Cc3ccccc3)CC2)c(=O)[nH]c1=O | 12% | 0% | -14% | -6% | -3 | -8
O=C(Nc1cccnc1)C1(F)C(F)(F)C(F)(F)C(F)(F)C(F)(F)C1(F)F | 3.2µM* | -4% | 5% | 7% | 3 | -11
COc1ccc(Nc2ncc3c(n2)CC(c2ccccc2)CC3=O)cc1 (centres undefined) | ? | ? | ? | 2% | 2 | 18
COC(=O)[C@@]12CCCCN1[C@H](c1ccc(-c3ccc4c(c3)OCO4)cc1)[C@H]1C(=O)N(C)C(=O)[C@H]12 | 5% | . | . | -1% | . | .
COC(=O)c1sc(S(=O)(=O)NC(C)C(=O)O)c(C(=O)OC)c1C (centres undefined) | 23% | -13% | 16% | 16% | -3 | -23
O=C(Nc1ccccc1NS(=O)(=O)c1ccc(F)cc1)C1CCC1 | 7% | ? | -5% | -5% | -5 | -19
CCc1ccc(N=C2N=C(N)c3ccccc32)cc1 | -18% | . | 78% | -1% | 32* | 54*
CCCCOc1ccc(C(=O)NCCc2ccccc2)cc1 | -23% | 27% | 2.6µM* | 2% | 42* | 91*
Cc1cccc(NC(=O)c2ccc([N+](=O)[O-])o2)c1C | ? | 15% | -11% | 6% | -4 | -14

Assay outcomes: PubChem BioAssay, National Center for Advancing Translational Sciences (NCATS)
